Compound activity from PubChem BioAssay.
Most compounds without a hit are left out; they make up all but 2.4% or so of the library.
D2 ag-1: Beta-Arrestin HTS for Positive Allosteric Modulators of the Human D2 Dopamine Receptor: Agonists | D(2) dopamine receptor (Homo sapiens), P14416 | DiscoveRx PathHunter D2 beta-arrestin, luminescence, 90 min; 100% = 57 uM dopamine signal | activation, % (no concentration beside the values) | 0.084% of 360,000 active | AID 624465, 2012; in the data active means activation above about 40%; inconclusive means between about 15% and that limit
Target sequence (P14416 whole entry, looked up): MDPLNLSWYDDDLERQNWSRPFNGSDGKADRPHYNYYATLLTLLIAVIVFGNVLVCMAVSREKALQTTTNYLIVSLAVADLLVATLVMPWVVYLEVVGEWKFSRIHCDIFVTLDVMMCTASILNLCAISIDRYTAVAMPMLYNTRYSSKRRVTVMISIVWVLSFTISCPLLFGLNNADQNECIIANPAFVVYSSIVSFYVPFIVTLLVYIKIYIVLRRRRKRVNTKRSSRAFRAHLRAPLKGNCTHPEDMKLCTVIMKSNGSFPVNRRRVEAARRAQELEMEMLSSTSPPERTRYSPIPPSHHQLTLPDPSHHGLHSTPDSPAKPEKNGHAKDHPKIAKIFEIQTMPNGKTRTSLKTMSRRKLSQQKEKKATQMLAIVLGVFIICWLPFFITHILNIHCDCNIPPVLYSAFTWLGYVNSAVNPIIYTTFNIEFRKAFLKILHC
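DiscoveRx PathHunter D2 beta-arrestin cells (2,100/well) attached overnight, then compound-stimulated 90 min at 37 C in HBSS/10 mM HEPES/0.1% Tween-20 buffer; beta-galactosidase complementation read by luminescence after 1 h at ambient temperature. Dopamine 57 uM final (EC100) as control.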
D2 ag-2: HTS Assay for Allosteric Agonists of the Human D2 Dopamine Receptor: Primary Screen for Agonists | D(2) dopamine receptor (Homo sapiens), P14416 | HEK293 T-REx D2 cells, calcium flux agonist mode | activation, % at 2 µM | 0.53% of 340,000 active;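 active means activation over 3 SD above normal in the single-dose calcium agonist read, cut at about 30% in these data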; further: 0% is about no effect
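Agonism is scored from calcium flux in a force-coupled, inducible HEK293 cell line expressing D2, read kinetically for 180 s after compound addition against dopamine controls.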
D2 antag: HTS Assay for Allosteric Antagonists of the Human D2 Dopamine Receptor: Primary Screen for Antagonists. D(2) dopamine receptor (Homo sapiens), P14416. inhibition, % at 10 µM. AID 485344, 2010. HEK293 TREx D2 cells, calcium flux, dopamine EC80. 2% of 340,000 active; in the data active means inhibition above about 30%; inactive means below that, where a call was filed; further: 0% is about no effect
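Dopamine at EC80 is the agonist stimulus; test compounds precede it by 180 s. Calcium flux read kinetically in a force-coupled, inducible HEK293 T-REx D2 cell line.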
D2 PAM-1: Beta-Arrestin HTS for Positive Allosteric Modulators of the Human D2 Dopamine Receptor: Potentiators; D(2) dopamine receptor (Homo sapiens), P14416; 0.23% of 360,000 active; DiscoveRx D2 beta-arrestin cells, luminescence, 90 min; 100% = 57 uM dopamine signal; potentiation, % (test concentration not listed); in the data active means potentiation above about 50%; inconclusive means mostly about 30% to 49%
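PathHunter D2 cells, attached overnight at 37 deg C, received compound in DMSO plus dopamine at EC20 (50 nM final) for 90 min at 37 deg C. Beta-arrestin recruitment was read as luminescence after 1 h with detection reagent at ambient temperature.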
D2 PAM-2: HTS Assay for Positive Allosteric Modulators of the Human D2 Dopamine Receptor: Primary Screen for Potentiators | D(2) dopamine receptor (Homo sapiens), P14416 | HEK293 T-REx D2, calcium flux, EC20 dopamine potentiation | potentiation, % at 10 µM | 0.34% of 340,000 active;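 active means potentiation over 3 SD above the plate norm, cut at about 30% in these data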; further: 0% is about no effect
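Using a no-wash calcium dye in inducible, force-coupled HEK293 Trex cells expressing D2, we tracked fluorescence each second for 180 s after compound, then for 180 s after EC20 dopamine to detect augmented signalling.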
* marks the source's active call; other numbers are inactive results; ? = inconclusive; nt = not tested or not shown.

SMILES	D2 ag-1	D2 ag-2	D2 antag	D2 PAM-1	D2 PAM-2
CCCC(=O)Nc1ccc2oc(-c3ccncc3)nc2c1	-0.6	-0.6	0.9	-5.9	34.1*
Cc1nnc(SCC(=O)NNC(=O)COc2ccc(Br)cc2)n1C	-3.2	0.2	-0.9	-0.9	14.2
O=c1c2ccccc2nc(/C=C/c2ccccc2)n1CCc1ccccc1	-0.3	-0.1	3.5	-17.7	11.0
CC(C)Nc1nc(Cl)nc(NC2CCCCC2)n1	-1.5	-0.8	-5.6	-1.5	-3.5
O=c1cc(CN2CCN(Cc3ccccc3)CC2)c2ccc(O)cc2o1	-4.9	-0.6	4.3	-24.2	-18.9
CCn1c(SCC(=O)Nc2ccc3c(c2)OCO3)nc2c(c1=O)SC(C)C2 (centres undefined)	-3.8	-0.8	1.9	-3.0	-0.2
O=C(NCC(=O)N1CCN(C(=O)c2ccccc2)CC1)c1ccccc1	-2.7	-1.1	-7.8	-12.8	10.9
O=C(O)c1cc2c(cc1NC(=O)C1CCCC1)OCCO2	-6.3	0.5	33.5*	-7.9	-14.8
CN1CCN(C(=O)CSc2nc(-c3ccco3)cc(C(F)(F)F)n2)CC1	0.6	-0.6	-14.7	-14.6	-6.3
COc1ccccc1NS(=O)(=O)c1ccc(N/N=C/C=C/c2ccccc2[N+](=O)[O-])c([N+](=O)[O-])c1	2.2	-0.1	-0.9	-11.2	-1.9
COc1ccc(OC)c(-n2nnnc2SCC(=O)Nc2ccccc2OC)c1	4.0	7.6	31.1*	-1.0	14.0
COc1ccc(C2Nc3cccc4cccc(c34)N2)cc1Br	7.0	nt	nt	53.9*	15.6
COc1ccc(NC(=O)c2cc(S(=O)(=O)N3CCOCC3)cn2C)c(OC)c1	2.0	0.8	41.0*	-2.1	-7.4
CC(C)c1ccc(NC(=O)Nc2cc3sccc3n2C)cc1	4.3	0.8	18.7	5.3	9.8
Cc1ccc(SCCC(=O)NC(C)C)cc1	-3.0	1.1	32.2*	-8.3	-10.9
CCn1cc(S(=O)(=O)CC(=O)Nc2ccc3c(c2)OCCO3)c2ccccc21	11.7	-0.9	11.5	52.6*	7.3
O=C1CC(N2CCN(c3ccccc3)CC2)C(=O)N1c1ccc2c(c1)OCCO2 (centres undefined)	-2.9	0.4	37.9*	-16.4	-5.9
COc1cccc(-c2onc3ccc(C4(C)OCCO4)cc23)c1	?	0.6	0.3	25.3	3.4
CCc1nnc(NC(=O)c2ccc(COc3ccc(C)cc3)o2)s1	-3.0	0.6	30.2*	-0.2	0.0
CC1C(=O)N2CCCc3cc(S(=O)(=O)NCCc4ccccc4)cc1c32 (centres undefined)	-4.2	-0.1	-0.5	-2.9	42.9*
CCc1ccccc1NC(=S)NC1CC2CCC(C1)N2Cc1ccc(F)cc1 (centres undefined)	-0.4	1.4	78.3*	-6.0	-28.1
O=C1C2CCCN2C(=O)N1CCCN1CCN(c2cccc(Br)c2)CC1 (centres undefined)	2.7	-0.5	-17.2	-5.1	18.4
CC1(c2ccc3noc(-c4ccc(F)cc4)c3c2)OCCO1	?	0.8	-7.9	60.5*	-6.2
COc1ccc2ccccc2c1/C=N/NC(=O)c1ccc([N+](=O)[O-])cc1	-1.4	-1.5	70.5*	-15.6	-27.7
CC1CCN(CCCCOc2cccc(Br)c2)CC1	-3.7	-0.4	91.8*	-47.1	-29.0
SMILES	D2 ag-1	D2 ag-2	D2 antag	D2 PAM-1	D2 PAM-2
Fc1cccc(CSc2ncnc3c2oc2ccccc23)c1	-3.1	0.8	30.5*	-5.5	-9.7
CC(C)(CO)N=C1NS(=O)(=O)c2cc([N+](=O)[O-])ccc21	?	0.1	15.2	90.3*	0.2
CCCS(=O)(=O)c1nc(S(=O)(=O)c2ccc(C)cc2)c(N2CCN(CC)CC2)s1	-5.3	0.2	67.4*	-34.1	-22.9
Cc1ccc(OCCNCC(O)COc2ccccc2)cc1 (centres undefined)	0.5	0.4	45.2*	-13.6	-23.8
COc1cccc(/C=C/C(=O)OCC(=O)c2ccc3c(c2)NC(=O)CO3)c1	-0.1	-0.2	42.1*	-4.7	17.1
COc1ccc2cc(-c3nc4ccccc4n3C)c(=O)oc2c1	0.9	0.8	-14.3	-3.3	-18.8
Cc1cc2nc(NC3=NCN(Cc4ccc5c(c4)OCO5)CN3)nc(C)c2cc1C	nt	0.1	-5.1	nt	-5.6
CCSC1=NSC2=NC(=O)/C(=C\c3coc4ccccc4c3=O)C(=N)N12	-1.0	99.6*	11.6	?	-7.2
Cc1cccc2c(=O)c(C(=O)N3CCCCCC3)c[nH]c12	-0.8	0.2	-15.4	-6.6	-0.3
COC(=O)C1C2CC3c4[nH]c5cc(OC)ccc5c4CCN3CC2CC(O)C1OC (centres undefined)	5.2	nt	nt	-18.0	nt
O=C(Nc1nnc(S(=O)(=O)N2CCCC2)s1)c1ccccc1Cl	-5.4	-1.9	34.9*	-2.4	-4.1
Cc1cc(=O)[nH]c(SCC(=O)OCc2ccccc2)c1C#N	0.5	-0.6	8.2	-2.4	-4.1
CCOc1ccc(S(=O)(=O)NCCC(=O)NCC(c2ccc(OC)cc2)N2CCCC2)cc1 (centres undefined)	2.1	-0.7	-10.8	-1.6	-6.5
C=CCNCCOc1ccccc1-c1ccccc1	-1.1	8.0	86.9*	-38.8	-28.1
CCOC(=O)c1c(C)[nH]c(C)c1S(=O)(=O)NCC1CCN(Cc2cccc(Cl)c2)CC1	-3.3	-0.7	78.0*	-21.8	-32.0
COCC1CCN(Cc2c(C(=O)N3CCN(C4CCCCC4)CC3)nc3ccccn23)C1 (centres undefined)	-4.3	0.3	-14.0	-49.5	-5.1
COc1ccc(NC(=O)N2CCCC(C(=O)NC(C)C)C2)cc1 (centres undefined)	-0.7	-0.1	32.7*	4.4	-3.4
CCc1ccc2oc(=O)cc(CN3CCN(Cc4ccccc4)CC3)c2c1	-4.1	-0.1	38.6*	-25.4	-20.9
COc1ccc(S(=O)(=O)CCc2nc3ccccc3s2)cc1	-3.3	0.2	59.1*	-1.7	-3.5
Cc1ccc(NC(=O)CN2CCc3ccccc3C2)cc1F	0.8	-0.5	4.4	-3.2	-7.4
